Experimental findings from PubChem BioAssay (NCI) are described below.

Holding throughout (assay): NCI-60 one-dose screen, 48 h (100 = growth as untreated, 0 = no growth, -100 = all killed)
What all share (settings): 10 µM unless noted

The test system of assay [1] is T-47D breast.
The subject of assay [2] is MDA-MB-435 melanoma.
For assay [3], the system named is SW-620 colon.
The test system of assay [4] is MCF7 breast.
Assay [5] has as its system HCT-116 colon.
Assay [6] has as its system HCC-2998 colon.
Assay [7] concerns KM12 colon.

This is part of a sample that, as a whole, favours compounds with a hit. Of some 83,000 tested, about 20% had one in any assay.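 Testing used 96-well plates and a 48-hour single-concentration exposure. Example: -40 means 40% of the starting cells died.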 Values without a mark were called inactive. Activity calls are given as the source filed them. How the source made its calls: active means growth percent below 10; inactive means the rest.

On to `CCC(C)[C@H](NC(=O)NC(=O)NC(=O)CI)C(=O)OC` (some centres undefined), for which the growth in assay [1] was 38.5%; in assay [2] it was 69.5%; in assay [3], 9.41% (active); in assay [4] it was 42.1%; in assay [5], 65.2%; in assay [6], 103%. Also, in assay [7], the growth was 100%.
Turning to `O=C(O)c1cn(C2CC2)c2cc(N3CCN(Cc4cc(Cl)ccc4O)CC3)c(F)cc2c1=O`, the growth in assay [1] was 67.4%; in assay [2], 74.2%; in assay [3] it was 83.6%; in assay [4] it was 54.6%; in assay [5], 72.3%; in assay [6], 82.4%. Also, in assay [7], the growth was 62.5%.
With `Cc1cccc(/C=C2\N=C(c3ccccc3)N(c3ccc(S(N)(=O)=O)cc3)C2=O)c1`, the growth in assay [1] is 85.2%; in assay [2] it was 92.3%; in assay [3] it was 104%; in assay [4], 82.1%; in assay [5], 83.9%; in assay [6] it was 99.8%. Further, the growth in assay [7] is 98.1%.
`CC(=O)O.CC(=O)O.O.[Fe]`: the growth in assay [1] is 97.7%; in assay [2], 128%; in assay [3], 98.3%; in assay [4], 111%; in assay [5], 108%; in assay [6] it was 115%. Further, in assay [7], the growth was 104%.
As for `CCOc1ccc2sc(NS(=O)(=O)c3ccc(N)cc3)nc2c1`, the growth is 122% in assay [1]; 107% in assay [2]; 115% in assay [3]; 97.4% in assay [4]; 110% in assay [5]; 107% in assay [6]. For the same molecule, in assay [7], the growth is 105%.
For `C=CC1=C(C)C2=NC1=CC1=NC(=CC3=C(C)C4=C(O)C(C(=O)O)C(=C5NC(=C2)C(C)C5CCC(=O)O)C4=N3)C(CC)=C1C` (centres undefined), the growth in assay [1] is 123%; in assay [2], 120%; in assay [3], 104%; in assay [4], 113%; in assay [5], 101%; in assay [6], 109%. The growth in assay [7] was 105%.
For `Cc1ccc(S(=O)(=O)Oc2ccc(Br)cc2Br)cc1`, the growth in assay [1] is 70.7%; in assay [2], -46% (active); in assay [3] it was 58.6%; in assay [4], 75.7%; in assay [5], 49.3%; in assay [6], 78.3%. Further, the growth in assay [7] was 45.9%.
As to `CCCCCCNC(=O)Nc1ncnc2c1ncn2-c1ccccc1`, the growth in assay [1] was 66.6%; in assay [2], 102%; in assay [3], 95.9%; in assay [4], 89.4%; in assay [5] it was 90.2%; in assay [6] it was 118%. Further, the growth in assay [7] is 108%.
Turning to `O=C(Nc1ccc(Cl)c(C(F)(F)F)c1)Nc1ccc(-c2cccnc2)cc1N1CCC(CO)CC1`, the growth is 5.62% (active) in assay [1]; 15.5% in assay [2]; 35.5% in assay [3]; 16.2% in assay [4]; 11.8% in assay [5]; 13.9% in assay [6]. For the same molecule, in assay [7], the growth was 25.7%.
In the case of `O=C1C(Cl)=C(Nc2ccc3cn[nH]c3c2)C(=O)c2ccccc21`, the growth is -52.3% (active) in assay [1]; -95% (active) in assay [2]; -86% (active) in assay [3]; -68.3% (active) in assay [4]; -98.6% (active) in assay [5]; -83% (active) in assay [6]. In assay [7], the growth was 28%.
Take `O=C(Nc1ccc(Nc2ccncc2)cc1)c1ccc([N+](=O)[O-])cc1`: the growth in assay [1] is 29.7%; in assay [2], 79.5%; in assay [3], 30.5%; in assay [4], 51.6%; in assay [5], 27.3%; in assay [6], 66.7%. Moreover, the growth in assay [7] was 79.5%.
On to `O=C1NC(=O)C(Cc2ccc(OCc3ccc(-c4cc(F)c(F)c(F)c4)cc3)cc2)S1` (centres undefined), for which the growth in assay [1] was 57.6%; in assay [2] it was 99%; in assay [3], 95.2%; in assay [4], 83.9%; in assay [5] it was 83.9%; in assay [6] it was 97.3%. Further, the growth in assay [7] was 81.9%.
With `COCCCNc1nc(NC(=O)c2cc(Br)cc(C(F)(F)F)c2)cc(-c2cccnc2)n1`, the growth in assay [1] is 65%; in assay [2], 88.4%; in assay [3] it was 86.9%; in assay [4] it was 83.8%; in assay [5] it was 85.6%; in assay [6], 114%. Also, the growth in assay [7] was 105%.
For the molecule `C/C=C/C1OC23CCCCC2C(C#N)(C(=N)O3)C1(C#N)C#N` (centres undefined), the growth is 84.9% in assay [1]; 91.8% in assay [2]; 92.9% in assay [3]; 86.2% in assay [4]; 94.2% in assay [5]; 109% in assay [6]. For the same molecule, the growth in assay [7] is 96.3%.
Consider `Cn1cc(-c2noc(-c3cn(C)c4ncc(Br)cc34)n2)c2cc(Cl)ccc21`, for which the growth is 31.6% in assay [1]; 68.3% in assay [2]; 39.9% in assay [3]; 65.9% in assay [4]; 35.2% in assay [5]; 93.9% in assay [6]. In addition, the growth in assay [7] is 75.7%.
On to `COc1ccc(C(=O)CSc2nccc(Nc3ccc(C(=O)O)cc3)n2)cc1`, for which the growth in assay [1] is 102%; in assay [2], 106%; in assay [3], 95.6%; in assay [4], 101%; in assay [5] it was 95.7%; in assay [6] it was 104%. For the same molecule, the growth in assay [7] is 101%.
In the case of `C[C@]12CCc3c(ccc4cc(O)ccc34)[C@@H]1CC[C@H]2O`, the growth was 91.8% in assay [1]; 80.1% in assay [2]; 99.1% in assay [3]; 116% in assay [4]; 102% in assay [5]; 98.1% in assay [7].
For the molecule `CCCn1ccnc1C(O)c1ccc(OCc2ccccc2)c(OC)c1` (centres undefined), the growth in assay [1] is 83.3%; in assay [2] it was 94.3%; in assay [4], 85.4%; in assay [5], 92.6%; in assay [6], 95.8%; in assay [7] it was 101%.
